# “And” between values parts separate entries of the source, which are not always exact repeats. Equal entries are not always repeated. Records with an inconclusive call do not appear. The source made the active and inactive calls.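 Rule for the calls, unless noted: active = normalized viability below 100% at a tested concentration; inactive = the rest.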
# Experiments:
# [1] = growth inhibition of DIPG glioma cells, dose response, cell-based, SU-DIPG-XVII, MIPE5.0, CellTiter-Glo, qHTS (AID 1347060; cut-off not given, nearly all actives have AC50 up to about 26 µM;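 note: cells exposed to compound for 48 hours before viability readout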); details: SU-DIPG-XVII viability, CellTiter-Glo ATP luminescence
# [2] = growth inhibition of DIPG glioma cells, dose response, cell-based, JHH-DIPG-1, MIPE4.0, CellTiter-Glo, qHTS (AID 1347062; cut-off not given, nearly all actives have AC50 up to about 27 µM;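 note: cells exposed to compound for two days before readout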); details: JHH-DIPG-1 viability, CellTiter-Glo ATP luminescence
# [3] = growth inhibition of DIPG glioma cells, dose response, cell-based, SU-DIPG-IV, MIPE4.0, CellTiter-Glo, qHTS (AID 1347063; cut-off not given, nearly all actives have AC50 up to about 30 µM;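 note: compound exposure lasted 48 hours before the viability readout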); details: SU-DIPG-IV viability, CellTiter-Glo ATP luminescence
# [4] = growth inhibition of DIPG glioma cells, dose response, cell-based, SU-DIPG-XIII, MIPE5.0, CellTiter-Glo, qHTS (AID 1347064; cut-off not given, nearly all actives have AC50 up to about 23 µM;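 note: cells exposed to compound for 48 hours before the viability read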); details: SU-DIPG-XIII viability, CellTiter-Glo ATP luminescence
# [5] = viability loss in pontine glioma line – cell-based, SU-DIPG-XXV, MIPE5.0, CellTiter-Glo, qHTS, dose response (AID 1347065; cut-off not given, nearly all actives have AC50 up to about 26 µM;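 note: cells exposed to compound for 48 hours before ATP readout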); details: CellTiter-Glo ATP luminescence
# [6] = SU-DIPG-VI glioma cell viability, MIPE4.0 library, CellTiter-Glo luminescence, qHTS (AID 1347066; cut-off not given, nearly all actives have AC50 up to about 30 µM;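 note: cells exposed to compound for 48 hours before readout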); details: CellTiter-Glo ATP luminescence
# [7] = JHH-DIPG-1 glioma cell viability, MIPE5.0 library, CellTiter-Glo luminescence, qHTS (AID 1347067; cut-off not given, nearly all actives have AC50 up to about 26 µM;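 note: cells exposed to compound for 48 hours before readout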); details: JHH-DIPG-1 glioma viability, CellTiter-Glo ATP luminescence
# [8] = SU-DIPG-XXV glioma cell viability, MIPE5.0 library, qHTS (AID 1347068; cut-off not given, nearly all actives have IC50 up to about 30 µM;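 note: cells exposed to compound for 48 hours before viability readout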)
# [9] = modifiers of HSF1 nuclear foci, imaging, Selleck Cancer Library (AID 1347162; in the data active = plate-normalised HSF1 focus index below about 0.46); details: human cells, at 10 µM; SSMD: measured here: HSF1 foci SSMD mean; cell count: measured here: cell number; plate-normalised HSF1 focus index: stronger effect = lower value
# [10] = ovarian cancer cell viability with rucaparib, profiling panel, oncology-focused library, rucaparib conditional (AID 1508598); details: patient-derived ovarian cancer cells, CellTiter-Glo viability, 144 h, stronger effect = lower value
# [11] = liver-stage malaria parasite growth inhibition, primary screen, cell-based, HepG2, luciferase luminescence, HepG2 viability (AID 624349; in the data active = parasite load remaining mostly below about 12%, no sharp cut-off; inactive = mostly above about 10%;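 note: 100% = mean of DMSO negative control wells on the same plate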); details: P. berghei liver stage in HepG2, luciferase luminescence, concentration not given here; parasite load remaining: stronger effect = lower value; viability: measured here: HepG2 viability without parasites
# [12] = sensitizers of A549 cells to miR-34 induction, primary screen, imaging, A549 dox-inducible miR-34, nuclei and caspase counts (AID 1347080;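 active = compounds whose cell count with miR-34 switched on is under 0.7 times the count with it off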); details: A549 miR-34 inducible, Hoechst nuclei count, 48 h
# [13] = survival rescue of mitochondrial mutant cells in low glucose, primary screen, MELAS cybrids, Rieske KO mouse fibroblasts, CellTiter-Glo (AID 1508586;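 active = mean z-score across replicates of 1.96 or higher in either the MELAS or the Rieske mutant cell line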;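 note: z relative to plate mean and SD of compound and empty wells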)
# [14] = at 0.000305 µM, OCI-C5x cells, with rucaparib 10 µM, 100% = cells with rucaparib alone
# [15] = at 0.000305 µM, OCI-C5x cells, without rucaparib
# [16] = at 0.000305 µM, OCI-P5x cells, with rucaparib 20 µM, 100% = cells with rucaparib alone
# [17] = at 0.000305 µM, OCI-P5x cells, without rucaparib
# [18] = at 0.00122 µM, OCI-C5x cells, with rucaparib 10 µM, 100% = cells with rucaparib alone
# [19] = at 0.00122 µM, OCI-C5x cells, without rucaparib
# [20] = at 0.00122 µM, OCI-P5x cells, with rucaparib 20 µM, 100% = cells with rucaparib alone
# [21] = at 0.00122 µM, OCI-P5x cells, without rucaparib
# [22] = at 0.00488 µM, OCI-C5x cells, with rucaparib 10 µM, 100% = cells with rucaparib alone
# [23] = at 0.00488 µM, OCI-C5x cells, without rucaparib
# [24] = at 0.00488 µM, OCI-P5x cells, with rucaparib 20 µM, 100% = cells with rucaparib alone
# [25] = at 0.00488 µM, OCI-P5x cells, without rucaparib
# [26] = at 0.0195 µM, OCI-C5x cells, with rucaparib 10 µM, 100% = cells with rucaparib alone
# [27] = at 0.0195 µM, OCI-C5x cells, without rucaparib
# [28] = at 0.0195 µM, OCI-P5x cells, with rucaparib 20 µM, 100% = cells with rucaparib alone
# [29] = at 0.0195 µM, OCI-P5x cells, without rucaparib
# [30] = at 0.0781 µM, OCI-C5x cells, with rucaparib 10 µM, 100% = cells with rucaparib alone
# [31] = at 0.0781 µM, OCI-C5x cells, without rucaparib
# [32] = at 0.0781 µM, OCI-P5x cells, with rucaparib 20 µM, 100% = cells with rucaparib alone
# [33] = at 0.0781 µM, OCI-P5x cells, without rucaparib
# [34] = at 0.313 µM, OCI-C5x cells, with rucaparib 10 µM, 100% = cells with rucaparib alone
# [35] = at 0.313 µM, OCI-C5x cells, without rucaparib
# [36] = at 0.313 µM, OCI-P5x cells, with rucaparib 20 µM, 100% = cells with rucaparib alone
# [37] = at 0.313 µM, OCI-P5x cells, without rucaparib
# [38] = at 1.25 µM, OCI-C5x cells, with rucaparib 10 µM, 100% = cells with rucaparib alone
# [39] = at 1.25 µM, OCI-C5x cells, without rucaparib
# [40] = at 1.25 µM, OCI-P5x cells, with rucaparib 20 µM, 100% = cells with rucaparib alone
# [41] = at 1.25 µM, OCI-P5x cells, without rucaparib
# [42] = at 5 µM, OCI-C5x cells, with rucaparib 10 µM, 100% = cells with rucaparib alone
# [43] = at 5 µM, OCI-C5x cells, without rucaparib
# [44] = at 5 µM, OCI-P5x cells, with rucaparib 20 µM, 100% = cells with rucaparib alone
# [45] = at 5 µM, OCI-P5x cells, without rucaparib
# [46] = stronger effect = lower value, cell number ratio, induced over uninduced
# [47] = measured here: relative caspase fold change +Dox/-Dox
# [48] = measured here: total cells with miR-34 induction, stronger effect = lower value
# [49] = measured here: total cells without miR-34 induction
# [50] = MELAS cybrid survival, CellTiter-Glo 48 h, stronger effect = higher value
# [51] = Rieske KO mouse fibroblast survival, CellTiter-Glo 72 h
structure (smiles),measurement,setting,value
C[C@@H](Oc1cc(-c2cnn(C3CCNCC3)c2)cnc1N)c1c(Cl)ccc(F)c1Cl,AC50,[1],4.68 µM (active)
same,AC50,[2],16.6 µM (active)
same,AC50,[3],14.8 µM (active)
same,AC50,[4],2.63 µM (active)
same,AC50,[5],1.66 µM (active)
same,AC50,[6],20.9 µM (active)
same,AC50,[7],8.33 µM (active)
same,IC50,[8],4.68 µM (active)
same,SSMD,[9],-10.4
same,cell count,[9],5640
same,plate-normalised HSF1 focus index,[9],0.639 (inactive)
same,viability,[10]; [14],129% (inactive)
same,viability,[10]; [15],131% (inactive)
same,viability,[10]; [16],112% (inactive)
same,viability,[10]; [17],105% (inactive)
same,viability,[10]; [18],124% (inactive)
same,viability,[10]; [19],125% (inactive)
same,viability,[10]; [20],103% (inactive)
same,viability,[10]; [21],107% (inactive)
same,viability,[10]; [22],136% (inactive)
same,viability,[10]; [23],133% (inactive)
same,viability,[10]; [24],106% (inactive)
same,viability,[10]; [25],104% (inactive)
same,viability,[10]; [26],123% (inactive)
same,viability,[10]; [27],121% (inactive)
same,viability,[10]; [28],98.3% (active)
same,viability,[10]; [29],96.4% (active)
same,viability,[10]; [30],125% (inactive)
same,viability,[10]; [31],121% (inactive)
same,viability,[10]; [32],103% (inactive)
same,viability,[10]; [33],98.8% (active)
same,viability,[10]; [34],118% (inactive)
same,viability,[10]; [35],124% (inactive)
same,viability,[10]; [36],101% (inactive)
same,viability,[10]; [37],94.2% (active)
same,viability,[10]; [38],117% (inactive)
same,viability,[10]; [39],116% (inactive)
same,viability,[10]; [40],72.6% (active)
same,viability,[10]; [41],79.6% (active)
same,viability,[10]; [42],10.7% (active)
same,viability,[10]; [43],91.2% (active)
same,viability,[10]; [44],6.65% (active)
same,viability,[10]; [45],13.1% (active)
CC(C)=CC[C@@H](O)C1=CC(=O)c2c(O)ccc(O)c2C1=O,parasite load remaining,[11],4.44% (active)
same,viability,[11],99.5%
same,AC50,[1],20.9 µM (active)
same,AC50,[2],0.526 µM (active)
same,AC50,[3],2.96 µM (active)
same,AC50,[4],11.8 µM (active)
same,AC50,[5],10.5 µM (active)
same,AC50,[6],2.96 µM (active)
same,fold change,[12]; [46],1.09 (inactive) and 1.03 (inactive)
same,fold change,[12]; [47],1.1 and 1.06
same,cell count,[12]; [48],2290 and 4460
same,cell count,[12]; [49],2110 and 4340
same,z-score,[13]; [50],-1.24 (inactive)
same,z-score,[13]; [51],1.65
O=C(Nc1cn[nH]c1-c1nc2ccc(CN3CCOCC3)cc2[nH]1)NC1CC1,AC50,[1],1.66 µM (active)
same,AC50,[2],10.5 µM (active)
same,AC50,[3],1.32 µM (active)
same,AC50,[4],5.9 µM (active)
same,AC50,[5],0.661 µM (active)
same,AC50,[7],1.86 µM (active)
same,IC50,[8],8.33 µM (active)
same,fold change,[12]; [46],1.08 (inactive)
same,fold change,[12]; [47],0.829
same,cell count,[12]; [48],1190
same,cell count,[12]; [49],1110
same,z-score,[13]; [50],2.04 (active)
same,z-score,[13]; [51],-1.89
same,viability,[10]; [14],103% (inactive)
same,viability,[10]; [15],125% (inactive)
same,viability,[10]; [16],120% (inactive)
same,viability,[10]; [17],122% (inactive)
same,viability,[10]; [18],128% (inactive)
same,viability,[10]; [19],132% (inactive)
same,viability,[10]; [20],111% (inactive)
same,viability,[10]; [21],116% (inactive)
same,viability,[10]; [22],116% (inactive)
same,viability,[10]; [23],119% (inactive)
same,viability,[10]; [24],116% (inactive)
same,viability,[10]; [25],118% (inactive)
same,viability,[10]; [26],102% (inactive)
same,viability,[10]; [27],111% (inactive)
same,viability,[10]; [28],120% (inactive)
same,viability,[10]; [29],105% (inactive)
same,viability,[10]; [30],82% (active)
same,viability,[10]; [31],108% (inactive)
same,viability,[10]; [32],111% (inactive)
same,viability,[10]; [33],76.9% (active)
same,viability,[10]; [34],89.8% (active)
same,viability,[10]; [35],104% (inactive)
same,viability,[10]; [36],109% (inactive)
same,viability,[10]; [37],66.7% (active)
same,viability,[10]; [38],36.1% (active)
same,viability,[10]; [39],48.8% (active)
same,viability,[10]; [40],118% (inactive)
same,viability,[10]; [41],53.2% (active)
same,viability,[10]; [42],26.8% (active)
same,viability,[10]; [43],18.2% (active)
same,viability,[10]; [44],39.6% (active)
same,viability,[10]; [45],18.8% (active)

# Source: PubChem BioAssay
